What follows are sequences tested against ALX4 (Homo sapiens, UniProt Q9H161 200-286, Q225E) (assay: PBM; 200 nM protein, PBS). Conditions: dsDNA, one strand shown.
ALX4, sequence (Q9H161 200-286 Q225E): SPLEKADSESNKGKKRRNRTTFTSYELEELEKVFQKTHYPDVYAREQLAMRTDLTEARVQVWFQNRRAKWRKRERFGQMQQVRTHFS

Row | Sequence | binding signal
1 | CCCGAAGG | 8.2 upbm affinity estimate (log intensity, higher = more binding, comparable within an allelic series)

The sequences below were run against HOXA2 (Homo sapiens, UniProt O43364 129-215, R185T) (assay: PBM; 200 nM protein, PBS). Conditions: dsDNA, one strand shown.
HOXA2, sequence (O43364 129-215 R185T): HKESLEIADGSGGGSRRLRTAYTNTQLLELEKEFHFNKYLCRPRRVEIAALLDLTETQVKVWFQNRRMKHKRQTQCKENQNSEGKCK

Row | Sequence | binding signal
2 | CAGGCTTC | 7.14 upbm affinity estimate (log intensity, higher = more binding, comparable within an allelic series)
3 | CCCCCCAG | 6.72 upbm affinity estimate (log intensity, higher = more binding, comparable within an allelic series)
4 | ATGAATGA | 9.4 upbm affinity estimate (log intensity, higher = more binding, comparable within an allelic series)
5 | GCCCCGAC | 7.21 upbm affinity estimate (log intensity, higher = more binding, comparable within an allelic series)
6 | CAGGAAGG | 6.96 upbm affinity estimate (log intensity, higher = more binding, comparable within an allelic series)

What follows are sequences tested against HOXA4 (Homo sapiens, UniProt Q00056 201-287, R217L) (assay: PBM; 200 nM protein, PBS). Conditions: dsDNA, one strand shown.
HOXA4, sequence (Q00056 201-287 R217L): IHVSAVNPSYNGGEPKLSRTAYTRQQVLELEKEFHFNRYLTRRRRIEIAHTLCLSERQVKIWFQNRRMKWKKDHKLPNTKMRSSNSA

Row | Sequence | binding signal
7 | CCCCAGGC | 9.7 upbm affinity estimate (log intensity, higher = more binding, comparable within an allelic series)
8 | AGCCCGAG | 9.88 upbm affinity estimate (log intensity, higher = more binding, comparable within an allelic series)
9 | CCCTGGTC | 9.68 upbm affinity estimate (log intensity, higher = more binding, comparable within an allelic series)
10 | CCGGACGG | 9.81 upbm affinity estimate (log intensity, higher = more binding, comparable within an allelic series)
11 | GCACCACC | 9.72 upbm affinity estimate (log intensity, higher = more binding, comparable within an allelic series)
12 | CCCGACGC | 9.86 upbm affinity estimate (log intensity, higher = more binding, comparable within an allelic series)
13 | CAGGCTTC | 9.71 upbm affinity estimate (log intensity, higher = more binding, comparable within an allelic series)
14 | CCCCCTTC | 9.27 upbm affinity estimate (log intensity, higher = more binding, comparable within an allelic series)
15 | GCCCGGAC | 9.75 upbm affinity estimate (log intensity, higher = more binding, comparable within an allelic series)
16 | GCGGACCC | 9.74 upbm affinity estimate (log intensity, higher = more binding, comparable within an allelic series)
17 | GAGGTTGC | 9.7 upbm affinity estimate (log intensity, higher = more binding, comparable within an allelic series)
18 | CCCCCCAG | 9.39 upbm affinity estimate (log intensity, higher = more binding, comparable within an allelic series)
19 | CCGAAGGC | 9.88 upbm affinity estimate (log intensity, higher = more binding, comparable within an allelic series)
20 | TAATTTGA | 11.4 upbm affinity estimate (log intensity, higher = more binding, comparable within an allelic series)
21 | GCCAAGCC | 9.8 upbm affinity estimate (log intensity, higher = more binding, comparable within an allelic series)
22 | CCCTCTCG | 9.86 upbm affinity estimate (log intensity, higher = more binding, comparable within an allelic series)
23 | CCCCACGG | 9.68 upbm affinity estimate (log intensity, higher = more binding, comparable within an allelic series)

Row | Sequence | binding signal
24 | GATCCCCC | 9.87 upbm affinity estimate (log intensity, higher = more binding, comparable within an allelic series)
25 | ATGAATGA | 11.1 upbm affinity estimate (log intensity, higher = more binding, comparable within an allelic series)
26 | CAGCCTCC | 9.73 upbm affinity estimate (log intensity, higher = more binding, comparable within an allelic series)
27 | ACCTTCGC | 9.99 upbm affinity estimate (log intensity, higher = more binding, comparable within an allelic series)
28 | GCCCCGAC | 9.94 upbm affinity estimate (log intensity, higher = more binding, comparable within an allelic series)
29 | CAGGAAGG | 9.68 upbm affinity estimate (log intensity, higher = more binding, comparable within an allelic series)
30 | GCCGGCCC | 9.63 upbm affinity estimate (log intensity, higher = more binding, comparable within an allelic series)
31 | CCGGCAGG | 9.86 upbm affinity estimate (log intensity, higher = more binding, comparable within an allelic series)
32 | CGCGCGCG | 9.88 upbm affinity estimate (log intensity, higher = more binding, comparable within an allelic series)
33 | GCCTCCCA | 9.83 upbm affinity estimate (log intensity, higher = more binding, comparable within an allelic series)
34 | AGCCACGG | 9.72 upbm affinity estimate (log intensity, higher = more binding, comparable within an allelic series)
35 | GACCCTCC | 9.94 upbm affinity estimate (log intensity, higher = more binding, comparable within an allelic series)
36 | GGGGGAAC | 9.7 upbm affinity estimate (log intensity, higher = more binding, comparable within an allelic series)
37 | CCGAGAGG | 9.77 upbm affinity estimate (log intensity, higher = more binding, comparable within an allelic series)
38 | CCCGAAGG | 9.81 upbm affinity estimate (log intensity, higher = more binding, comparable within an allelic series)
39 | CCCGAGGG | 9.62 upbm affinity estimate (log intensity, higher = more binding, comparable within an allelic series)

What follows are sequences tested against T1, SIX6 (Homo sapiens, UniProt O95475 114-200, T139Q) (assay: PBM; 200 nM protein, PBS). Conditions: dsDNA, one strand shown.
T1 sequence: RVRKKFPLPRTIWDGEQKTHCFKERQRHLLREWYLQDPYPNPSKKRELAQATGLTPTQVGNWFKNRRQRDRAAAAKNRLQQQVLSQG

Row | Sequence | binding signal
40 | AGTGATCC | 11.2 upbm affinity estimate (log intensity, higher = more binding, comparable within an allelic series)
41 | AGGGATCA | 11.1 upbm affinity estimate (log intensity, higher = more binding, comparable within an allelic series)
42 | GATCCCCC | 11.1 upbm affinity estimate (log intensity, higher = more binding, comparable within an allelic series)
43 | CAGATATC | 11.1 upbm affinity estimate (log intensity, higher = more binding, comparable within an allelic series)

Reference: paper PMC11006913
